Experimental data from the antibiotic and cytotoxicity screens of Wong et al. (2023).
About 3,300 (8.5%) of roughly 39,000 compounds were called active. The entries come from a sample that favours actives as a whole.

What follows are compounds tested on HepG2 (assay: cytotoxicity call (relative viability < 0.9)). Conditions: 10 µM.

| SMILES | cytotoxicity call |
| --- | --- |
| C[C@H]1[C@H]([Si](C)(C)F)[C@@H](CCO)O[C@]12C(=O)N(Cc1cccc(N(C=O)c3ccccc3)c1)c1ccccc12 | inactive |
| C[C@@H]1CCCCO[C@@H](CN(C)Cc2ccncc2)[C@@H](C)CN([C@H](C)CO)C(=O)c2cc(NC(=O)C3CCCCC3)ccc2O1 | inactive |
| C[C@@H]1CN([C@@H](C)CO)C(=O)c2cc(NS(=O)(=O)c3ccc(F)cc3)ccc2O[C@H]1CN(C)Cc1ccc(-c2ccccc2)cc1 | inactive |
| CN(C)CCN(Cc1ccc(Cl)cc1)c1ccccn1.Cl | inactive |
| C[C@@H]1CN([C@@H](C)CO)C(=O)c2cc(NC(=O)Nc3ccccc3)ccc2O[C@@H]1CN(C)Cc1ccc(Cl)c(Cl)c1 | active |
| C[C@H](CO)N1C[C@H](C)[C@H](CN(C)Cc2ccc(Oc3ccccc3)cc2)Oc2ccc(NC(=O)C3CC3)cc2CC1=O | inactive |
| COc1ccc(NC(=O)N(C)C[C@@H]2Oc3ccc(NS(=O)(=O)c4cn(C)cn4)cc3C(=O)N([C@H](C)CO)C[C@H]2C)cc1 | inactive |
| Cc1n[nH]c(N/N=C/c2ccccn2)nc1=O | active |
| O=C1CN(S(=O)(=O)Cc2ccccc2)C[C@@H]2[C@@H](c3ccc(C#Cc4ccc(F)cc4)cc3)[C@H](CO)N12 | active |
| O=C(C[C@@H]1C=C[C@@H](NS(=O)(=O)c2ccccc2)[C@H](CO)O1)NCc1ccncn1 | inactive |
| Cc1noc(C)c1NC(=O)Nc1ccc2c(c1)C(=O)N([C@H](C)CO)C[C@H](C)[C@H](CN(C)Cc1ccc3c(c1)OCO3)OCCCC[C@@H](C)O2 | inactive |
| C[C@@H]1CN([C@@H](C)CO)S(=O)(=O)c2ccc(C#CC(C)(C)O)cc2O[C@H]1CN(C)Cc1ccccc1 | inactive |
| C[C@@H]1CN([C@H](C)CO)C(=O)Cc2cc(NS(C)(=O)=O)ccc2O[C@@H]1CN(C)S(C)(=O)=O | inactive |
| C=CCC[C@@H](Cc1ccc(F)cc1)C(=O)OC[C@@H](NC(=O)[C@@H](CC=C)CC(=O)N[C@H](CO)Cc1ccccc1)C(C)(C)C | active |
| C[C@@H]1CN([C@@H](C)CO)C(=O)c2cc(C3=CCCC3)cnc2O[C@@H]1CN(C)C(=O)Nc1ccc(C(F)(F)F)cc1 | inactive |
| COCC#Cc1cnc2c(c1)C(=O)N([C@H](C)CO)C[C@@H](C)[C@H](CN(C)C(C)=O)O2 | inactive |
| C[C@@H]1CN([C@H](C)CO)C(=O)Cc2cc(NC(=O)Nc3ccc(C(F)(F)F)cc3)ccc2O[C@@H]1CN(C)C(=O)Nc1ccc(C(F)(F)F)cc1 | active |
| O=C1O[C@@H](c2ccccc2)[C@@H](c2ccccc2)N2[C@@H](c3ccccc3OCCO)[C@]3(C(=O)Nc4ccc(C#CC5=CCCCC5)cc43)[C@@H](C(=O)O)[C@H]12 | inactive |
| Cc1ccc(S(=O)(=O)N2C[C@H](O)COC[C@@H]3O[C@H](CC(=O)NCc4ccc(Cl)c(Cl)c4)CC[C@H]32)cc1 | active |
| COc1ccc(NC(=O)N(C)C[C@@H]2Oc3ncc(C#CC(C)C)cc3C(=O)N([C@@H](C)CO)C[C@H]2C)cc1 | inactive |
| C[C@@H]1CN([C@H](C)CO)C(=O)c2cc(NC(=O)Cc3cn(C)c4ccccc34)ccc2O[C@H]1CN(C)Cc1ccc(C(F)(F)F)cc1 | inactive |
| COc1ccc(C#Cc2ccc3c(c2)[C@H]2[C@H](CCN2C(=O)Nc2ccc(C(F)(F)F)cc2)[C@H](CO)N3C)cc1 | inactive |

| SMILES | cytotoxicity call |
| --- | --- |
| C[C@@H]1CN([C@@H](C)CO)C(=O)c2cc(NC(=O)Nc3cccc4ccccc34)ccc2O[C@@H]1CN(C)Cc1ccc(C(=O)O)cc1 | inactive |
| C[C@H]1CN([C@@H](C)CO)C(=O)c2cc(NC(=O)Cn3cnnn3)ccc2O[C@H]1CN(C)CC1CCCCC1 | inactive |
| C[C@@H]1CCCCO[C@H](CN(C)CC2CCCCC2)[C@@H](C)CN([C@H](C)CO)C(=O)c2cc(NC(=O)Nc3ccccc3)ccc2O1 | inactive |
| COc1ccc(-c2cn(CCNC(=O)[C@@H](NS(=O)(=O)c3ccc(C)cc3)C(C)C)nn2)cc1OC | inactive |
| COc1ccc(NC(=O)Nc2ccc3c(c2)C(=O)N([C@@H](C)CO)C[C@H](C)[C@H](CN(C)Cc2ccc4c(c2)OCO4)OCCCC[C@@H](C)O3)cc1 | inactive |
| COc1ccccc1C#Cc1ccc2c(c1)O[C@H](CN(C)Cc1ccncc1)[C@H](C)CN([C@H](C)CO)S2(=O)=O | active |
| C[C@H](CO)N1C[C@H](C)[C@@H](CN(C)Cc2ccc(C(=O)Nc3ccccc3N)cc2)Oc2ccc(NC(=O)Cc3cn(C)c4ccccc34)cc2CC1=O | inactive |
| COc1ccc(S(=O)(=O)N(C)C[C@H]2Oc3ccc(NS(=O)(=O)c4ccccc4)cc3C(=O)N([C@@H](C)CO)C[C@H]2C)cc1 | inactive |
| COc1ccc(S(=O)(=O)Nc2ccc3c(c2)C(=O)N([C@@H](C)CO)C[C@@H](C)[C@@H](CN(C)CC2CCCCC2)OCCCC[C@H](C)O3)cc1 | active |
| C[C@@H]1CN([C@@H](C)CO)C(=O)CCCn2cc(nn2)CO[C@H]1CN(C)C(=O)Nc1ccc2c(c1)OCCO2 | inactive |
| CO[C@H](CN(C)S(=O)(=O)c1cn(C)cn1)[C@@H](C)CN(C(=O)Nc1ccc(C(F)(F)F)cc1)[C@H](C)CO | inactive |
| O=C1N[C@H](Cc2c[nH]c3ccccc23)COC(=O)[C@@H](Cc2ccc(F)cc2)CC=CC[C@@H]1CC(=O)N(CCO)Cc1ccccc1 | inactive |
| COc1ccc(NC(=O)N(C)C[C@H]2Oc3ncc(C#CC(C)C)cc3C(=O)N([C@H](C)CO)C[C@H]2C)cc1 | inactive |
| CN1CCCC1c1cccnc1.O=C(O)C(O)C(O)C(=O)O.O=C(O)C(O)C(O)C(=O)O (stereo not drawn) | inactive |
| COCC#Cc1cnc2c(c1)C(=O)N([C@H](C)CO)C[C@H](C)[C@@H](CN(C)C(=O)c1cnccn1)O2 | inactive |
| C[C@@H]1CCCCO[C@@H](CN(C)C(=O)Nc2cccc3ccccc23)[C@H](C)CN([C@@H](C)CO)C(=O)c2cc(NS(=O)(=O)c3cccs3)ccc2O1 | inactive |
| C[C@H]1CN([C@@H](C)CO)C(=O)Cc2cc(NC(=O)Nc3ccc(F)cc3)ccc2O[C@@H]1CN(C)Cc1ccc(Cl)c(Cl)c1 | active |
| COc1ccc(NC(=O)Nc2ccc3c(c2)C(=O)N([C@@H](C)CO)C[C@H](C)[C@H](CN(C)Cc2ccc(Oc4ccccc4)cc2)O3)cc1 | inactive |
| O=C(N[C@H](c1ccc(F)cc1)c1ccc2ccccc2n1)C1CCN(Cc2ccc(Oc3ccccc3)cc2)CC1 | active |
| C[C@H]1CCCCO[C@H](CN(C)Cc2ccc(C(F)(F)F)cc2)[C@@H](C)CN([C@@H](C)CO)C(=O)c2cc(NC(=O)NC3CCCCC3)ccc2O1 | active |
| CC(C)C(N)C(=O)OCCOCn1cnc2c(=O)[nH]c(N)nc21.Cl (stereo not drawn) | inactive |
| Cc1noc(C)c1S(=O)(=O)N(C)C[C@H]1Oc2ccc(NC(=O)CCC(F)(F)F)cc2CC(=O)N([C@@H](C)CO)C[C@@H]1C | inactive |

| SMILES | cytotoxicity call |
| --- | --- |
| Cc1noc(C)c1NC(=O)N(C)C[C@@H]1Oc2ccc(NC(=O)Nc3ccc(C(F)(F)F)cc3)cc2CC(=O)N([C@@H](C)CO)C[C@@H]1C | inactive |
| C[C@@H]1CN([C@@H](C)CO)C(=O)c2cc(NS(=O)(=O)c3ccc(Cl)cc3)ccc2O[C@@H](C)CCCCO[C@H]1CN(C)Cc1ccccc1 | inactive |
| COc1ccc(S(=O)(=O)Nc2ccc3c(c2)C(=O)N([C@H](C)CO)C[C@@H](C)[C@@H](CN(C)S(=O)(=O)c2ccc(C)cc2)O3)cc1 | inactive |
| C[C@@H]1CN([C@H](C)CO)C(=O)Cc2cc(NS(=O)(=O)c3ccccc3)ccc2O[C@@H]1CN(C)S(=O)(=O)c1cccs1 | inactive |
| COc1ccc2c3c(n(c2c1)C)[C@H](CO)N(C[C@]13CN(C1)C(=O)C1CC1)C(=O)CN1CCOCC1 | inactive |
| C[C@H]1CN([C@@H](C)CO)C(=O)Cc2cc(NC(=O)CCN3CCOCC3)ccc2O[C@@H]1CN(C)S(=O)(=O)c1ccc(Cl)cc1 | inactive |
| COc1ccc([C@@H](NC(=O)C2CCN(Cc3ccc(Oc4ccccc4)cc3)CC2)c2ccccn2)cc1 | inactive |
| C[C@@H]1CCCCO[C@@H](CN(C)CC2CCCCC2)[C@H](C)CN([C@H](C)CO)C(=O)c2cc(NC(=O)Cc3ccccc3)ccc2O1 | inactive |
| C[C@H](CO)N1C[C@H](C)[C@H](CN(C)Cc2ccc(-c3ccccc3)cc2)Oc2ccc(NC(=O)Nc3ccccc3)cc2CC1=O | active |
| C=C(NC(=O)C(=C)NC(=O)c1csc(C2=N[C@H]3c4csc(n4)[C@H]4NC(=O)c5csc(n5)[C@H](C(C)(O)[C@@H](C)O)NC(=O)[C@H]5CSC(=N5)C(=CC)NC(=O)[C@H]([C@@H](C)O)NC(=O)c5csc(n5)[C@]3(CC2)NC(=O)[C@H](C)NC(=O)C(=C)NC(=O)[C@H](C)NC(=O)[C@H]([C@H](C)CC)N[C@@H]2C=Cc3c([C@H](C)O)cc(nc3[C@H]2O)C(=O)O[C@@H]4C)n1)C(N)=O (stereo partly drawn) | active |
| C[C@@H]1CCCCO[C@@H](CN(C)C(=O)Nc2ccccc2)[C@H](C)CN([C@@H](C)CO)C(=O)c2cc(NC(=O)Nc3ccccc3)ccc2O1 | inactive |
| COc1ccc(C(=O)Nc2cccc(CN3C(=O)[C@@]4(O[C@@H](CC(=O)N(CCO)Cc5ccccc5)[C@H]([Si](C)(C)c5ccc(OC)cc5)[C@H]4C)c4ccccc43)c2)cc1 | active |
| C[C@@H]1CN([C@H](C)CO)C(=O)c2cccc(NC(=O)NC3CCCCC3)c2O[C@@H]1CN(C)C(=O)Nc1ccc(C(F)(F)F)cc1 | inactive |
| COc1ccc(NC(=O)Nc2ccc3c(c2)CC(=O)N([C@H](C)CO)C[C@@H](C)[C@H](CN(C)Cc2ccc(-c4ccccc4)cc2)O3)cc1 | inactive |
| C[C@H]1CN([C@@H](C)CO)C(=O)Cc2cc(NC(=O)Nc3cccc4ccccc34)ccc2O[C@H]1CN(C)Cc1ccc2c(c1)OCO2 | inactive |
| COc1ccc(NC(=O)Nc2ccc3c(c2)C(=O)N([C@@H](C)CO)C[C@@H](C)[C@@H](CN(C)S(C)(=O)=O)O3)cc1 | inactive |
| COc1ccc(NC(=O)Nc2ccc3c(c2)C(=O)N([C@@H](C)CO)C[C@H](C)[C@@H](CN(C)CC2CCCCC2)OCCCC[C@H](C)O3)cc1 | inactive |
| COc1ccccc1C#Cc1cnc2c(c1)C(=O)N([C@H](C)CO)C[C@H](C)[C@H](CN(C)S(=O)(=O)c1cn(C)cn1)O2 | inactive |
| C[C@@H]1CN([C@H](C)CO)C(=O)c2cccc(NC(=O)Nc3ccc(F)cc3)c2O[C@@H]1CN(C)Cc1ccc(Cl)c(Cl)c1 | inactive |
| Nc1nc(Cl)nc(Cl)n1 | inactive |
| C[C@H](CO)N1C[C@H](C)[C@@H](CN(C)S(=O)(=O)c2cccs2)Oc2ccc(NS(=O)(=O)c3cccs3)cc2C1=O | inactive |
